Source: PubChem
BRCA1 expr act = qHTS Assay to Identify Small Molecule Activators of BRCA1 Expression; MCF7-BRCA1-FFLuc reporter, luminescence, 48 h; response scale: scaled: vehicle 0%, 10 µM genistein 100%; Potency, µM (top dose mostly 46.1 µM), without a hit: top-dose activation, actives largely listed as activators; hit rate 1.1% among 380,000; note: potency is the fitted concentration of half-maximal effect; nearly all actives have a fitted effect of over 80% in size
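MCF7 cells carrying a BRCA1-firefly luciferase reporter (2000 cells/well, phenol-red free MEM) were attached for 2 h at 37 °C, then given compounds for 48 h. Luminescence was read 15 min after luciferase reagent; activity normalized to genistein (10 microM) and DMSO.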
TCR activator = Activators of T cell receptors: qHTS campaign. Potency, µM (titrated, usually from 9.22 µM), inactives show top-dose activation of IL-2 secretion, usual class: activators. 330,000 tested, under 10 active. primary human leukocytes, anti-CD3, IL-2 HTRF, 48 h. AID 504894, 2011; note: % of control where 0% means no effect
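Activity was scored as IL-2 release from primary human leukocytes given only a TCR signal (a-CD3 beads) plus compound for 48 hr. Detection used a two-antibody HTRF format read at 665nm.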
GLS inhibitor = qHTS for Inhibitors of Glutaminase (GLS) | Potency, µM (series often up to 45.5 µM), for inactives: at the highest dose activity change, negative = inhibition, usual class: inhibitors | AID 624170, 2012 | Glutaminase kidney isoform, mitochondrial (Homo sapiens), O94925 | GLS enzymatic activity, qHTS titration | hit rate 0.21% among 410,000; note: potency is the fitted concentration of half-maximal effect; % is set by controls: 0 for no effect and ±100 for the full control effect
Target sequence (O94925 whole entry, looked up, canonical isoform): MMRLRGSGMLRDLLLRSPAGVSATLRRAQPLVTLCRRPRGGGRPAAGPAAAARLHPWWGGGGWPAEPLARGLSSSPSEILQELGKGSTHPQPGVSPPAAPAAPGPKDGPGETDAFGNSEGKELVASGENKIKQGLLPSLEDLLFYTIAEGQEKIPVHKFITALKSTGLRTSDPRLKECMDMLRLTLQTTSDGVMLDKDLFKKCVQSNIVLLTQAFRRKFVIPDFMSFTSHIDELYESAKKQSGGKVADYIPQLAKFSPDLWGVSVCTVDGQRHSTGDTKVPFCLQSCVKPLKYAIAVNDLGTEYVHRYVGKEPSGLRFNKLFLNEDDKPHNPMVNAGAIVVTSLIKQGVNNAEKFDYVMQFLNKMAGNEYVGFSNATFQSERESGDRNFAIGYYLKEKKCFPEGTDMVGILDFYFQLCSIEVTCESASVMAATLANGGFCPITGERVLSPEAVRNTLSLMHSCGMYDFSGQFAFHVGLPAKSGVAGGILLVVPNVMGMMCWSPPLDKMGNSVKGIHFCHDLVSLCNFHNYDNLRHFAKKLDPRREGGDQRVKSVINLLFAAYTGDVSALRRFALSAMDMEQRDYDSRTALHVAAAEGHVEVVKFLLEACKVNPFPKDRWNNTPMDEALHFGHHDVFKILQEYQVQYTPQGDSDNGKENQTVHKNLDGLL
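Read-out is an Amplex red fluorescence increase coupled through glutamate oxidase and HRP, measured before and after 30 min room-temperature incubation. hKGA is in 45 mM KH2PO4 (pH 8.2) with 0.02% Tween-20; glutamine added as 1mM solution.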
p53 reactivator = qHTS assay for re-activators of p53 using a Luc reporter. H1299 p53-A138V BP100-luciferase reporter, luminescence, 24 h. Potency, µM (top dose mostly 92.2 µM), for the others: at the highest dose activity change, positive = activation, hits mostly activators. hit rate 0.063% among 320,000. AID 504706, 2011; note: potency is the fitted concentration of half-maximal effect; % of control where 0% means no effect; nearly all actives have a fitted effect of over 45% in size
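H1299 (p53-null), stable ts p53-A138V + BP100-Luc; 1000 cells/well, Opti-MEM/10% FBS; cpd 4 pt, 1:5; 24 h, 37 deg C, 5% CO2; detection reagent 10 min RT; luminescence.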
N370S GC = qHTS Assay for Inhibitors and Activators of N370S glucocerebrosidase as a Potential Chaperone Treatment of Gaucher Disease. Potency, µM (highest dose often 59.4 µM), inactives show at the highest dose activity change, negative = inhibition, actives largely listed as inhibitors. Lysosomal acid glucosylceramidase (Homo sapiens), P04062. hit rate 0.092% among 330,000. AID 2101, 2009. N370S GC spleen homogenate, 4MU-glucoside fluorescence;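 note: potency is the fitted concentration of half-maximal effect; 0% = full enzyme activity and -100% = no enzyme basal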
TSHR antagonist = Antagonists of the Thyroid Stimulating Hormone Receptor: HTS campaign; TSHR-expressing cells, TSH-stimulated cAMP HTRF, 2 h; hits give low values; activity change, negative = inhibition, % at 11.5 µM; hit rate 0.2% among 330,000; AID 504810, 2011;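 active = activity change below a set negative limit, meaning inhibition stronger than a set level, cut at about -70% in these data; inconclusive = activity change between two set negative limits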; note: % is set by controls: 0 for no effect and ±100 for the full control effect
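TSHR-expressing cells were treated with compounds, then stimulated with TSH at EC80 (4nM final) for 2 hours at 37 deg C. Cellular cAMP was measured by HTRF competition between lysate cAMP and cAMP-d2 for a cryptate-labelled anti-cAMP antibody.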
* hit, by the source's call; ? = inconclusive; . = no result given; [ ] = dose if it differs, or a comment. This is a sample that favours compounds with a hit; in the whole collection about 1.4% have one here. Unless noted, calls come from the whole dose curve; as a rule, active = well fitted curve in the direction sought with a large enough effect; inconclusive = small, poorly fitted or top-dose-only effect, or another doubt; inactive = no such curve, though single readings can be large; an effect the other way counts as inactive or inconclusive.

SMILES	BRCA1 expr act	TCR activator	GLS inhibitor	p53 reactivator	N370S GC	TSHR antagonist
CCCC/C=C/[C@@H](c1ccccc1)C1COC(=O)CC1O (stereo partly drawn)	.	.	.	.	2%	.
Cc1ccc(NC(=O)Nc2cccnc2)cc1Cl	13µM*	-2%	2%	12%	?	-5
Cc1cc(C(=O)CN2C(=O)C(=O)N(CC(C)C)C2=O)c(C)n1C1CC1	3.2µM*	2%	6%	?	.	-16
C/C=C/C(=O)[C@@H](C)[C@@H](/C=C/C[Si](C)(C)C)C(C)C	.	.	.	.	1%	.
Cc1c(Nc2cc(Cl)c3nonc3c2[N+](=O)[O-])c(=O)n(-c2ccccc2)n1C	-90%	-12%	0%	-9%	-16%	-85*
C(=N\Nc1nc2ccccc2[nH]1)/c1ccncc1	54%	5%	17%	25%	-1%	-88*
COCCNC(=O)c1cc2oc3ccccc3c2n1C	10µM*	1%	0%	?	2%	-1
Fc1cccc(F)c1/C=C/c1ccc2ccccc2n1	20%	-3%[46.1 µM]	7%	22µM*	13%	1
O=C(c1cc2cc(Cl)ccc2o1)N1CCCC1	?	-8%	0%	20%	-8%	8
Cc1cccc(C(=O)N=c2sccn2C)c1[N+](=O)[O-]	5µM*	3%	-1%	13%	-2%	-1
CCN(CC)c1ccc2cc(-c3nc4ccccc4n3C)c(=O)oc2c1	-19%	-4%	2%	?	-2%	14
COc1ccc(Cl)cc1NC(=O)Cn1cc(C(=O)c2ccncc2)c(=O)c2cc(C)ccc21	.	.	-11%	.	.	.
CCSc1nnc(NC(=O)c2ccc3c(c2)OCO3)s1	?	1%	0%	?	-3%	-7
COC(=O)c1ccc(NC(=O)CSc2ccc(-c3sc(-c4ccccc4)nc3C)nn2)cc1	.	.	7%	.	.	.
CCCCOc1ccc2c(c1)C(=O)c1cc(O)ccc1-2	3.5µM*	4%	-13%	13%	?	5
COc1ccc(NC(C)C(=O)N/N=C/c2ccccc2OCc2ccc(Br)cc2)cc1 (stereo not drawn)	4µM*	-5%	10%	10%	-8%	20
Cc1ccc(C(=O)Nc2ccc3c(c2)ncn3C)cc1	?	3%	-7%	?	-2%	5
c1ccc(-c2ccc(-c3csnn3)cc2)cc1	7.9µM*	2%	4%	16%	7%	8
CCc1c2c(nc3ccc(OC)cc13)-c1nc3ccccc3c(=O)n1C2	.	.	.	.	18%	.
O=C(Nc1ccccc1C(=O)O)c1ccc(Br)o1	14µM*	2%	-5%	?	-25%	-16
CC(=C/c1ccco1)/C=N/N1CCN(c2ccccc2)CC1	-4%[1.84 µM]	6%	.	?	5%	-21
CC(C)=CC(=O)Nc1nnc(-c2ccccc2C)s1	3.5µM*	-4%	2%	9%	-2%	-18
CC(=O)c1ccc(N2CCN(c3ncccn3)CC2)cc1	10µM*	-4%	-12%	?	-5%	8
O=C(CSc1ccccc1C(=O)O)c1ccc(Cl)cc1	10µM*	3%	16%	?	-8%	-4
Cc1nc2ccc(-c3nc4ccc(N)cc4[nH]3)cc2[nH]1	-3%	10%	8.9µM*	-2%	20%	-25
SMILES	BRCA1 expr act	TCR activator	GLS inhibitor	p53 reactivator	N370S GC	TSHR antagonist
CN(C(=O)c1ccc(S(=O)(=O)N2CCCC2)cc1)C1CCCCC1	-3%	2%	94%	2%	-1%	-1
Cn1c(O)c(N=NC(=O)c2ccccc2O)c2ccccc21	43%	0%	?	?	2%	-1
CCOc1ccc(Cc2nc(N)nc(N)n2)cc1	-26%	-5%[46.1 µM]	0%	20%	1%	2
O=C(c1ccc2c(c1)OCO2)N1CCN(S(=O)(=O)c2ccc(Cl)cc2)CC1	-18%	-3%	7%	-4%	-5%	-96*
C/C(N[C@@H]1CSCC1O)=C1/C(=O)CC2[C@@H]1C2(C)C (stereo partly drawn)	.	.	.	.	-2%	.
CS(=O)(=O)c1ccc(N2CCN(c3ccccn3)CC2)c([N+](=O)[O-])c1	-15%	3%	7%	-5%	-10%	-114*
O=C(NC1CCCCC1)c1cnn2c1NC(=C1CC1)C=C2C(F)F	-12%	.	.	.	.	.
O=C(Nc1cccc(F)c1)Nc1ccc2c(c1)OCO2	?	0%	22%	29%	2%	-6
CCc1ccc(CN(C)C(=O)c2cc(COc3ccc(OC)cc3Cl)on2)nc1	8.9µM*	-4%	-4%	13%	-12%	8
COc1ccc(C(=O)OCCc2ccc(O)cc2)cc1	5µM*	0%	19%	?	6%	-3
O=[N+]([O-])c1ccc(NN=Cc2ccccc2)nc1	?	-46%	21%	.	.	.
Cc1cc2nc(-c3ccc(SCC(=O)NC(C)C)nc3)[nH]c2cc1C	.	.	.	22%	2%	-8
CCOC(=O)c1ccc(NC(=O)N(CC)CC)cc1	2.5µM*	-7%	-5%	?	0%	-4
COc1ccc(C2Nc3ccccc3C(=O)N2c2ccccc2F)cc1COc1ccc(NC(C)=O)cc1 (stereo not drawn)	0%	.	.	.	.	.
N#C/C(=N\Nc1ccccc1)C(N)=S	12%	-2%	11µM*	2%	-7%	3
CCCc1c(C)[nH]c2ccc(C(=O)O)cc2c1=S	10%	-7%	7.1µM*	1%	7%	16
Nc1cc(N)nc(SCCOc2ccccc2)n1	13µM*	-4%	23%	?	3%	1
Cc1ccc2nc(NC(=O)Cc3cccs3)sc2c1	66%	-20%	1%	21%	17%	-18
